# Test results published in PubChem BioAssay (NCATS).
# Records with an inconclusive call do not appear. Where a call stands in place of a potency, no number is given. Active and inactive are the calls of the source. The call rests on the fitted dose curve; in most records, active means well fitted inhibition curve with a large enough effect; inconclusive means small, poorly fitted or top-dose-only effect; inactive means flat fitted curve, though single readings scatter.
# Tested on: AS120
# Test: qHTS profiling for inhibitors of Plasmodium falciparum proliferation (AID 504749); further: nearly all actives have a fitted effect of over 60% in size
# Conditions: P. falciparum in erythrocytes, SYBR Green DNA, 72 h; series mostly up to 28.7 µM
# Outline: (§1)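 Three-day growth assay of blood-stage parasites in erythrocytes (0.3% parasitemia, 2.5% hematocrit) at 37 C, 5% CO2, quantified by SYBR Green DNA staining after overnight detergent lysis.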
row,SMILES,Potency
1,CCOc1ccc2ccccc2c1C(=O)N[C@@H]1C(=O)N2[C@@H]1SC(C)(C)[C@@H]2C(=O)O,inactive
2,Cc1cc(CC(=O)O)n(C)c1C(=O)c1ccc(Cl)cc1,inactive
3,O=C(O)c1ccccn1,inactive
4,CCCCC(CC)COC(=O)c1ccccc1O (stereo not given),inactive
5,COc1cc(C)c(Cc2cnc(N)nc2N)cc1OC,inactive
6,CCC(=O)c1ccc(O)cc1,inactive
7,NCCNCCNCCN,inactive
8,C[C@](N)(Cc1ccc(O)cc1)C(=O)O,inactive
9,O=C1NC(=O)[C@@]2(CCOc3ccc(F)cc32)N1,inactive
10,CC(C)(C)C(=O)NCCCC(=O)O,inactive
11,NCCNCCNCCNCCN,inactive
12,Nc1ccc(S(=O)(=O)NC(=O)c2ccccc2)cc1,inactive
13,CCCCN(CCCC)CCCOC(=O)c1ccc(N)cc1,inactive
14,[O-][n+]1cccc(CO)c1,inactive
15,O=C1c2c(O)cccc2Cc2cccc(O)c21,inactive
16,CCC(=O)Nc1ccc(O)cc1,inactive
17,Cc1cc(O)cc2c1O[C@](C)(CCC[C@H](C)CCC[C@H](C)CCCC(C)C)CC2,inactive
18,Cc1ncc(COP(=O)(O)O)c(C=O)c1O,inactive

row,SMILES,Potency
1,CC1(C)[C@@H]2CC[C@@]1(C)C(=O)C2,inactive
2,O=C(O)COc1nn(Cc2ccccc2)c2ccccc12,inactive
3,O=S(=O)(O)NC1CCCCC1,inactive
4,COc1ccc(S(=O)(=O)Nc2nnc(CC(C)C)s2)cc1,inactive
5,O=C1OC(OC(=O)c2cccnc2Nc2cccc(C(F)(F)F)c2)c2ccccc21 (stereo not given),inactive
6,CC1(C)CO[C@@H](CC(=O)O)CN1,inactive
7,O=Cc1ccccc1C=O,inactive
8,CC(=O)c1ccc2c(c1)N(CCCN(C)C)c1ccccc1S2,inactive
9,O=C(O)[C@@H]1CSCN1,inactive
10,CC(=O)Nc1ccc(/C=N/NC(N)=S)cc1,inactive
11,C#CCN(C)Cc1ccccc1,inactive
12,Cc1cccc(Nc2cc(Cl)nc(SCC(=O)O)n2)c1C,inactive
13,NCC(=O)CCC(=O)O,inactive
14,O=c1cc[nH]c(=S)[nH]1,inactive
15,O=C(O)c1ccccc1-c1ccc(C(F)(F)F)cc1,inactive
16,CC(=O)CCC(=O)O,inactive
17,OCC(O)CN1CCN(c2ccccc2)CC1 (stereo not given),inactive

# Tested on: ATS189
# Test: as above
# Conditions: P. falciparum in erythrocytes, SYBR Green DNA, 72 h; series mostly up to 28.7 µM
# Outline: as §1
row,SMILES,Potency
1,CCOc1ccc2ccccc2c1C(=O)N[C@@H]1C(=O)N2[C@@H]1SC(C)(C)[C@@H]2C(=O)O,inactive
2,Cc1cc(CC(=O)O)n(C)c1C(=O)c1ccc(Cl)cc1,inactive
3,O=C(O)c1ccccn1,inactive
4,CCCCC(CC)COC(=O)c1ccccc1O (stereo not given),inactive
5,COc1cc(C)c(Cc2cnc(N)nc2N)cc1OC,inactive
6,CCC(=O)c1ccc(O)cc1,inactive
7,NCCNCCNCCN,inactive
8,C[C@](N)(Cc1ccc(O)cc1)C(=O)O,inactive
9,O=C1NC(=O)[C@@]2(CCOc3ccc(F)cc32)N1,inactive
10,CC(C)(C)C(=O)NCCCC(=O)O,inactive
11,NCCNCCNCCNCCN,inactive
12,Nc1ccc(S(=O)(=O)NC(=O)c2ccccc2)cc1,inactive
13,CCCCN(CCCC)CCCOC(=O)c1ccc(N)cc1,inactive
14,[O-][n+]1cccc(CO)c1,inactive
15,O=C1c2c(O)cccc2Cc2cccc(O)c21,inactive
16,CCC(=O)Nc1ccc(O)cc1,inactive
17,Cc1cc(O)cc2c1O[C@](C)(CCC[C@H](C)CCC[C@H](C)CCCC(C)C)CC2,inactive
18,Cc1ncc(COP(=O)(O)O)c(C=O)c1O,inactive

row,SMILES,Potency
1,CC1(C)[C@@H]2CC[C@@]1(C)C(=O)C2,inactive
2,O=C(O)COc1nn(Cc2ccccc2)c2ccccc12,inactive
3,O=S(=O)(O)NC1CCCCC1,inactive
4,COc1ccc(S(=O)(=O)Nc2nnc(CC(C)C)s2)cc1,inactive
5,O=C1OC(OC(=O)c2cccnc2Nc2cccc(C(F)(F)F)c2)c2ccccc21 (stereo not given),inactive
6,CC1(C)CO[C@@H](CC(=O)O)CN1,inactive
7,O=Cc1ccccc1C=O,inactive
8,CC(=O)c1ccc2c(c1)N(CCCN(C)C)c1ccccc1S2,inactive
9,O=C(O)[C@@H]1CSCN1,inactive
10,CC(=O)Nc1ccc(/C=N/NC(N)=S)cc1,inactive
11,C#CCN(C)Cc1ccccc1,inactive
12,Cc1cccc(Nc2cc(Cl)nc(SCC(=O)O)n2)c1C,inactive
13,NCC(=O)CCC(=O)O,inactive
14,O=c1cc[nH]c(=S)[nH]1,inactive
15,O=C(O)c1ccccc1-c1ccc(C(F)(F)F)cc1,inactive
16,CC(=O)CCC(=O)O,inactive
17,OCC(O)CN1CCN(c2ccccc2)CC1 (stereo not given),inactive
